# Laboratory results published in ChEMBL document CHEMBL2218924, “A broad activity screen in support of a chemogenomic map for kinase signalling research and drug discovery” (Biochem J, 2013).
# Tests used:
# [1] = biological target: T1, Ephrin type-A receptor 3 (Homo sapiens) (UniProt P29320); conditions: at 10 µM
# T1 sequence (whole entry): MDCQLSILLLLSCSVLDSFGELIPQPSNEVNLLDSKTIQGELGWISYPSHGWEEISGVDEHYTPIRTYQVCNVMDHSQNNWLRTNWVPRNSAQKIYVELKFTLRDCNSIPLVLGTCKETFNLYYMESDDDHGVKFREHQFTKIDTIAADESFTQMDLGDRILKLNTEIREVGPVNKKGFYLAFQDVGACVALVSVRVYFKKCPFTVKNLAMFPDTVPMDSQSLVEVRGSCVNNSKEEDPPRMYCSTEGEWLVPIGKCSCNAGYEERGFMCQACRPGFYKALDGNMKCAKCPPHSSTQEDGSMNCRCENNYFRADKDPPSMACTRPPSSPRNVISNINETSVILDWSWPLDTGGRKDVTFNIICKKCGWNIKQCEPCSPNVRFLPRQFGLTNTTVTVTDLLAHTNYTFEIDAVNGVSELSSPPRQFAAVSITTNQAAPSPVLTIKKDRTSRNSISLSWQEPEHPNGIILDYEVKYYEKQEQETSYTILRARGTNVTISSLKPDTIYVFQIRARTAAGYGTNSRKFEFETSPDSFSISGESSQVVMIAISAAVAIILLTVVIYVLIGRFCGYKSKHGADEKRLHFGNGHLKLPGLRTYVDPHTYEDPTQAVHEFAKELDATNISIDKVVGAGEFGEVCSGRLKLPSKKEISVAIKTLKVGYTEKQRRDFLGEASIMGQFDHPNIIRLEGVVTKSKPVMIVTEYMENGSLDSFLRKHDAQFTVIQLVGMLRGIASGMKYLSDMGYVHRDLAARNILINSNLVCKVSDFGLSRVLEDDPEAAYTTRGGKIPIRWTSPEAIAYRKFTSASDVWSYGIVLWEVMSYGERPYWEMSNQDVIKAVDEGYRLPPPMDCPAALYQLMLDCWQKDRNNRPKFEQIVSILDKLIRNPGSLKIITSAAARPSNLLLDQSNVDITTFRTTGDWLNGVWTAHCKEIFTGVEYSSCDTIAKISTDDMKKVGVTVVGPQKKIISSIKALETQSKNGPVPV
# [2] = biological target: Ephrin type-A receptor 4 (Homo sapiens) (UniProt P54764); conditions: at 1 µM
# [3] = biological target: Ephrin type-A receptor 4 (Homo sapiens) (UniProt P54764); conditions: at 10 µM
# [4] = biological target: Ephrin type-A receptor 5 (Homo sapiens) (UniProt P54756); conditions: at 1 µM
# [5] = biological target: Ephrin type-A receptor 5 (Homo sapiens) (UniProt P54756); conditions: at 10 µM
# [6] = biological target: T2, Ephrin type-A receptor 8 (Homo sapiens) (UniProt P29322); conditions: at 1 µM
# T2 sequence (whole entry): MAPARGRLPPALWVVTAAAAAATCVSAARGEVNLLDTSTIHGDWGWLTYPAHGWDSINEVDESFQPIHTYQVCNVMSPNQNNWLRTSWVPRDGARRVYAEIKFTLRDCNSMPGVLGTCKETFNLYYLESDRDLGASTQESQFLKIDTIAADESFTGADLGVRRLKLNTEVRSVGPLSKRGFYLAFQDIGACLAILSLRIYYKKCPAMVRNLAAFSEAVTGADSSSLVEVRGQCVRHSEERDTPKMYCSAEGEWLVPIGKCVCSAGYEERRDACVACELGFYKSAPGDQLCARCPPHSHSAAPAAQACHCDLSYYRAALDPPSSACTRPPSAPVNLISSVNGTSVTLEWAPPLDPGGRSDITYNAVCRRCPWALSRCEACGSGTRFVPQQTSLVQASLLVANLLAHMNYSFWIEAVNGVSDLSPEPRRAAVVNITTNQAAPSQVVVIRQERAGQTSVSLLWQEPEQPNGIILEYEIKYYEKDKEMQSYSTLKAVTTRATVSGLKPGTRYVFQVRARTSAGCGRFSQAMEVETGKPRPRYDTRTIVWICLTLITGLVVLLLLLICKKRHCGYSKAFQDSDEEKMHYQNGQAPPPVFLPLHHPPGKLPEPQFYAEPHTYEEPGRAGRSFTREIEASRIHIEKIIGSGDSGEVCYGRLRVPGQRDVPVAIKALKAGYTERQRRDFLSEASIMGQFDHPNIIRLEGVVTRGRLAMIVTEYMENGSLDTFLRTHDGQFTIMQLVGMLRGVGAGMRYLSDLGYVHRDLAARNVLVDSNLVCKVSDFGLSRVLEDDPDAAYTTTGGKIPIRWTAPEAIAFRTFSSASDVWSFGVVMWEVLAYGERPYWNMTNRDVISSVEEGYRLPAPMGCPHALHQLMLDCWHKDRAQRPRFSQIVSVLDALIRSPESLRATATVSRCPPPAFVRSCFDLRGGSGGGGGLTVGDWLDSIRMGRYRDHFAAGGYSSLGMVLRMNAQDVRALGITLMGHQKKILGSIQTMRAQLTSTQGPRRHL
# [7] = biological target: T2, Ephrin type-A receptor 8 (Homo sapiens); conditions: at 10 µM
# [8] = biological target: T3, Ephrin type-B receptor 1 (Homo sapiens) (UniProt P54762); conditions: at 1 µM
# T3 sequence (whole entry): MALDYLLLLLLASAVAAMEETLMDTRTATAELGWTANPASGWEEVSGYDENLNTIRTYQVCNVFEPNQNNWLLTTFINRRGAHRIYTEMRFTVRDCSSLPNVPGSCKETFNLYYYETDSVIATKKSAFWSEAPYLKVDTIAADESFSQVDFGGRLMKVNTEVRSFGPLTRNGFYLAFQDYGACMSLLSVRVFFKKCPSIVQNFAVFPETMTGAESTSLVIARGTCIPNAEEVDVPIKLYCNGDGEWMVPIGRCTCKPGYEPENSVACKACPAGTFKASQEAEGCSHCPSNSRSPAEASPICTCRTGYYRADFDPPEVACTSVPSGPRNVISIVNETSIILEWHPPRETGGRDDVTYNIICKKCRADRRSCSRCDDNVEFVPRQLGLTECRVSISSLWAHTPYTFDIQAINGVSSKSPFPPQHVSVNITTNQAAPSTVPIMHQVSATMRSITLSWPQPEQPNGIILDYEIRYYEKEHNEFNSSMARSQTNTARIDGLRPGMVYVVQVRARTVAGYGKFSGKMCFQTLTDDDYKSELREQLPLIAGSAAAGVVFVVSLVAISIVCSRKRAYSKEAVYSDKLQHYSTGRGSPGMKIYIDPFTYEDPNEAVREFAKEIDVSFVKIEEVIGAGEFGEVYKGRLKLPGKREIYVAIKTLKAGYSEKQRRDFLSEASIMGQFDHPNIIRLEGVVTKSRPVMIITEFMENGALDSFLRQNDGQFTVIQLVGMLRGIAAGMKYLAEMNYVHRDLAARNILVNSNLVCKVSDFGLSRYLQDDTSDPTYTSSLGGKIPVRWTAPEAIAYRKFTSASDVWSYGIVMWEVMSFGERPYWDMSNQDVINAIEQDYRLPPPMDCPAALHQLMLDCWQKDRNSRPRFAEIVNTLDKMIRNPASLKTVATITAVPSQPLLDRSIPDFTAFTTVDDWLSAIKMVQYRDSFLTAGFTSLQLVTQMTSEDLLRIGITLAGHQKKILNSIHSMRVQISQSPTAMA
# [9] = biological target: T3, Ephrin type-B receptor 1 (Homo sapiens); conditions: at 10 µM
# [10] = biological target: T4, Ephrin type-B receptor 3 (Homo sapiens) (UniProt P54753); conditions: at 1 µM
# T4 sequence (whole entry): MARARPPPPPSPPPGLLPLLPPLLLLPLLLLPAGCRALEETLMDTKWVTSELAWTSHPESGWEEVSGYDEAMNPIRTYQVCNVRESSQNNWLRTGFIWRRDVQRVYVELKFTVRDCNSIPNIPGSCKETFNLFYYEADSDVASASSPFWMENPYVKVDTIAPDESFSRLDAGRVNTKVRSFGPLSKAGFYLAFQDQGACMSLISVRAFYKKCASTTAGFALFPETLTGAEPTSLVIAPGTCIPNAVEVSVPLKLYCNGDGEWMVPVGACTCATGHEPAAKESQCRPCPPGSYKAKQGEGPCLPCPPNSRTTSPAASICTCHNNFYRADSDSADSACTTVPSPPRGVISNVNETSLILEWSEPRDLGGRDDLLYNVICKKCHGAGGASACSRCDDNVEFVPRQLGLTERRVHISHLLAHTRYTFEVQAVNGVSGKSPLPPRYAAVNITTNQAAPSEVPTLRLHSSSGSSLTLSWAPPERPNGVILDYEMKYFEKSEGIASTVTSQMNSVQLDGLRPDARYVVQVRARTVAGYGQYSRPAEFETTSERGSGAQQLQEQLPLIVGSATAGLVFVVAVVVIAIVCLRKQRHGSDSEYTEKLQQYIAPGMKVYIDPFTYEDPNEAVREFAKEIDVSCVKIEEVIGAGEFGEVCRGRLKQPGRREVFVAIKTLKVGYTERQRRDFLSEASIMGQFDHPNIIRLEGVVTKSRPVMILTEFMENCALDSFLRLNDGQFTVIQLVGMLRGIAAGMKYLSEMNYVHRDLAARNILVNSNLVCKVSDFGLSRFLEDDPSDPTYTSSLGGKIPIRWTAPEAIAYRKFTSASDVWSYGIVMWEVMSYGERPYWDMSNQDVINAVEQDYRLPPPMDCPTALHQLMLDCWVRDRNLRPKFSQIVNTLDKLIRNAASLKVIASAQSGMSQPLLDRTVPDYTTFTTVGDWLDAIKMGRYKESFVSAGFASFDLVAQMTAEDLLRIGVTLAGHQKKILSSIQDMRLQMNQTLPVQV
# [11] = biological target: T4, Ephrin type-B receptor 3 (Homo sapiens); conditions: at 10 µM
# [12] = biological target: T5, Ephrin type-B receptor 4 (Homo sapiens) (UniProt P54760); conditions: at 1 µM
# T5 sequence (whole entry): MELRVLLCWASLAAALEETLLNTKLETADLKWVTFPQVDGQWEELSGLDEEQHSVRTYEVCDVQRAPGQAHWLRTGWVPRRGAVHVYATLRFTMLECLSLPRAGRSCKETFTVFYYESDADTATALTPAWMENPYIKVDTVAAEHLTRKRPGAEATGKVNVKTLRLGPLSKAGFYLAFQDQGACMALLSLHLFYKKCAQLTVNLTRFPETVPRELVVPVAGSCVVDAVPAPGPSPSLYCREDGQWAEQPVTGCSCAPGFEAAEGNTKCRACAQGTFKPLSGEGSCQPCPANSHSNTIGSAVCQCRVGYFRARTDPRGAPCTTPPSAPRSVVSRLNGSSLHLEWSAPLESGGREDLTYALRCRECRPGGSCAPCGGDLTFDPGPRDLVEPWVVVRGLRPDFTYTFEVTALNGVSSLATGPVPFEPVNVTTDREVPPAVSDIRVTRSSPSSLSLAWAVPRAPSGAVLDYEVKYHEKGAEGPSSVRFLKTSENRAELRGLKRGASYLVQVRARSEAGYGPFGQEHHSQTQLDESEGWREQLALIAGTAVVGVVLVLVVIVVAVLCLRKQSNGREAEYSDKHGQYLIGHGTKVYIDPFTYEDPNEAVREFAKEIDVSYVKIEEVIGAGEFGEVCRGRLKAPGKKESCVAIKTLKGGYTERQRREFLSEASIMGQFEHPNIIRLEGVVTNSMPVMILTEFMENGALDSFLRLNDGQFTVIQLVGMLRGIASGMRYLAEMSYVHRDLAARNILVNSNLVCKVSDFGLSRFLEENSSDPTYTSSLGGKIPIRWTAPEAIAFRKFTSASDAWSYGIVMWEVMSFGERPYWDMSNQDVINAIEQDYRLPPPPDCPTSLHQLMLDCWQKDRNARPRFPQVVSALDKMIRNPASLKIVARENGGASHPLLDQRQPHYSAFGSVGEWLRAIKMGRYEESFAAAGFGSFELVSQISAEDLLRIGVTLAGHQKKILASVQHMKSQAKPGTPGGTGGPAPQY
# [13] = biological target: T5, Ephrin type-B receptor 4 (Homo sapiens); conditions: at 10 µM
# [14] = biological target: Receptor tyrosine-protein kinase erbB-4 (Homo sapiens) (UniProt Q15303); conditions: at 1 µM
# [15] = biological target: Receptor tyrosine-protein kinase erbB-4 (Homo sapiens) (UniProt Q15303); conditions: at 10 µM
# [16] = biological target: Focal adhesion kinase 1 (Homo sapiens) (UniProt Q05397); conditions: at 1 µM
# Chain of Focal adhesion kinase 1 (Homo sapiens) (Q05397 2-1052 limits assumed): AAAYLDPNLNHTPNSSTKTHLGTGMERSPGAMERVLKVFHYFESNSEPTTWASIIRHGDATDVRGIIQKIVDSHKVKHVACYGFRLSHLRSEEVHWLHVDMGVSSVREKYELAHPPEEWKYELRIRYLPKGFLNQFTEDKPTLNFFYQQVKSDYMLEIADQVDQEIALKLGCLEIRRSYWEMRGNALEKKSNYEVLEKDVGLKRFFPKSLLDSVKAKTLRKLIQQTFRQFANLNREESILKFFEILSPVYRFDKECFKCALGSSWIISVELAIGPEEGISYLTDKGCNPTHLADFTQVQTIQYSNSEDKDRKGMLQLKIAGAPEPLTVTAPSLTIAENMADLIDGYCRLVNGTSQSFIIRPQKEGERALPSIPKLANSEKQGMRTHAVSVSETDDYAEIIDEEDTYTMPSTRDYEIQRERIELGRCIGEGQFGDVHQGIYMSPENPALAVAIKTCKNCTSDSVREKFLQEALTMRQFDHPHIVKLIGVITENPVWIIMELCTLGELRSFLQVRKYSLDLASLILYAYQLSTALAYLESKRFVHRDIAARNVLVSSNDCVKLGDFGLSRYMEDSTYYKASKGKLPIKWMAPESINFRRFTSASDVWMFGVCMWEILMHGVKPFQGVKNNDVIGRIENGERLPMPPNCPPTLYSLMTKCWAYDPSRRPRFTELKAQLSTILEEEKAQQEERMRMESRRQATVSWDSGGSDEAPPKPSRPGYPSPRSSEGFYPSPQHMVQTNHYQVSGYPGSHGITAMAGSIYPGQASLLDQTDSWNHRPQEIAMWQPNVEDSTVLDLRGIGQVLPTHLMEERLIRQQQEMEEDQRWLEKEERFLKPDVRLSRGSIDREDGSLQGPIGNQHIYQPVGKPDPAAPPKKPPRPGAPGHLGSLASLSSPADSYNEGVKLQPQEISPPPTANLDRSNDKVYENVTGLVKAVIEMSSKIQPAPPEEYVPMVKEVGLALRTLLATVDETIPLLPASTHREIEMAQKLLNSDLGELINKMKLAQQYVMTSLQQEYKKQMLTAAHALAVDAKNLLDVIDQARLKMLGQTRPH
# Chain of Receptor tyrosine-protein kinase erbB-4 (Homo sapiens) (Q15303 whole entry): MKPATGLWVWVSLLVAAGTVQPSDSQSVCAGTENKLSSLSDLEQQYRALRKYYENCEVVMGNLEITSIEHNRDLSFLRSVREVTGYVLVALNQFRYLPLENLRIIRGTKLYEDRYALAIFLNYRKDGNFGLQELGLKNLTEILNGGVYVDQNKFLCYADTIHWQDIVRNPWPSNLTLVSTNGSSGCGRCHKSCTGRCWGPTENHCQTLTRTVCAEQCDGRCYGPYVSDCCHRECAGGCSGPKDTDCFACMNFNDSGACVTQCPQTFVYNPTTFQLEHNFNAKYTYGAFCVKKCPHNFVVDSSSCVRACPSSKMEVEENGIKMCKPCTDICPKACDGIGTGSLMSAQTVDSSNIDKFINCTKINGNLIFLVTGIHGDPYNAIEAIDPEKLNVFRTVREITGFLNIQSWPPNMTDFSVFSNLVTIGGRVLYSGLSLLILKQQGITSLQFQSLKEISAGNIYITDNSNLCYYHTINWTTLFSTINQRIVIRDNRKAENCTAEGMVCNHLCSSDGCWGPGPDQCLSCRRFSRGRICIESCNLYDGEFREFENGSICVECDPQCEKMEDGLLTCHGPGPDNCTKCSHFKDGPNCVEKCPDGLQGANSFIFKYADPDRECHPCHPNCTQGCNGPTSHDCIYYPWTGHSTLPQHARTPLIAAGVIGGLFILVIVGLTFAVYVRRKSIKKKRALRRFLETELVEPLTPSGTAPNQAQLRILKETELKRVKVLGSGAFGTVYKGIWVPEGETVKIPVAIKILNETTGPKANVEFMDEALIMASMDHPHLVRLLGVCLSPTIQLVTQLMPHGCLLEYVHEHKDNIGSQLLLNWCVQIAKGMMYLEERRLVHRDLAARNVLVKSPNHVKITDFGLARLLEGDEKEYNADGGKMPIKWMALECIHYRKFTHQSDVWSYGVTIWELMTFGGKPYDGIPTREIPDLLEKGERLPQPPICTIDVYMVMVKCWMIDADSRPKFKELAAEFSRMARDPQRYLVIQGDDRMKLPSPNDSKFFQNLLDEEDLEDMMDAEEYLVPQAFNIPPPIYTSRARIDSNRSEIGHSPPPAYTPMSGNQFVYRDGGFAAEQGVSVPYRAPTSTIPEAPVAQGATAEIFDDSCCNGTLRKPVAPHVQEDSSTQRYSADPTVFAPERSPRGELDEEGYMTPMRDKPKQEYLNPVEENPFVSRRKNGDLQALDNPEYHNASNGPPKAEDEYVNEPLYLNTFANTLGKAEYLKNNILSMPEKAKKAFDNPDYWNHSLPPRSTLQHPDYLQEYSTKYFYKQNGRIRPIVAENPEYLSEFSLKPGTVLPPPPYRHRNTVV
# Chain of Ephrin type-A receptor 5 (Homo sapiens) (P54756 whole entry): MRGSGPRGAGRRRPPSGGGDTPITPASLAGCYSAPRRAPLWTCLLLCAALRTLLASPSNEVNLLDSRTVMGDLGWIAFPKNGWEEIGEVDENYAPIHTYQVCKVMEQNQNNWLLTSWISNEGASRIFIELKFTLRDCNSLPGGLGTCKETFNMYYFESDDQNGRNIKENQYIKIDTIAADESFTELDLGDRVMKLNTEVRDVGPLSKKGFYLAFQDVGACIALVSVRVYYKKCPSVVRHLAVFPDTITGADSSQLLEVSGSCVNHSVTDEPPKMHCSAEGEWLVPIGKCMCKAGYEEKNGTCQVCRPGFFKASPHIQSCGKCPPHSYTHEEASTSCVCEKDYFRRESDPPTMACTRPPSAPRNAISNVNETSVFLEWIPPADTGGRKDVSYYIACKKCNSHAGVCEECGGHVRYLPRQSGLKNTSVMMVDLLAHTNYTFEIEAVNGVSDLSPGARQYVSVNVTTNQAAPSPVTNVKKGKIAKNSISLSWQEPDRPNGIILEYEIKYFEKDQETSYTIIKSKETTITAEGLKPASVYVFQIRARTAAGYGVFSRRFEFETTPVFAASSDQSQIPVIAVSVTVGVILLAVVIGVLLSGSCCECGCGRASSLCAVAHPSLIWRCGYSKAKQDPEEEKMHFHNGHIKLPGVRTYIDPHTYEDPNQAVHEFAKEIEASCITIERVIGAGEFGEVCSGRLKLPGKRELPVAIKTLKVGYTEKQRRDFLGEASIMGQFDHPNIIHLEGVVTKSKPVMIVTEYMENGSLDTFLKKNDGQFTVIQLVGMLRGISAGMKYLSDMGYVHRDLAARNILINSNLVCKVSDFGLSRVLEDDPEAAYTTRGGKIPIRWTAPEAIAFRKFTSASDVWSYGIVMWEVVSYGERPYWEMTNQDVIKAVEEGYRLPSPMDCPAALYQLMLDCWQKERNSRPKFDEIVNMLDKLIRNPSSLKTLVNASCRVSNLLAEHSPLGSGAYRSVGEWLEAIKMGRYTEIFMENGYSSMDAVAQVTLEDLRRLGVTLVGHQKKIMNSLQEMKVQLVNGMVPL
# Chain of Ephrin type-A receptor 4 (Homo sapiens) (P54764 whole entry): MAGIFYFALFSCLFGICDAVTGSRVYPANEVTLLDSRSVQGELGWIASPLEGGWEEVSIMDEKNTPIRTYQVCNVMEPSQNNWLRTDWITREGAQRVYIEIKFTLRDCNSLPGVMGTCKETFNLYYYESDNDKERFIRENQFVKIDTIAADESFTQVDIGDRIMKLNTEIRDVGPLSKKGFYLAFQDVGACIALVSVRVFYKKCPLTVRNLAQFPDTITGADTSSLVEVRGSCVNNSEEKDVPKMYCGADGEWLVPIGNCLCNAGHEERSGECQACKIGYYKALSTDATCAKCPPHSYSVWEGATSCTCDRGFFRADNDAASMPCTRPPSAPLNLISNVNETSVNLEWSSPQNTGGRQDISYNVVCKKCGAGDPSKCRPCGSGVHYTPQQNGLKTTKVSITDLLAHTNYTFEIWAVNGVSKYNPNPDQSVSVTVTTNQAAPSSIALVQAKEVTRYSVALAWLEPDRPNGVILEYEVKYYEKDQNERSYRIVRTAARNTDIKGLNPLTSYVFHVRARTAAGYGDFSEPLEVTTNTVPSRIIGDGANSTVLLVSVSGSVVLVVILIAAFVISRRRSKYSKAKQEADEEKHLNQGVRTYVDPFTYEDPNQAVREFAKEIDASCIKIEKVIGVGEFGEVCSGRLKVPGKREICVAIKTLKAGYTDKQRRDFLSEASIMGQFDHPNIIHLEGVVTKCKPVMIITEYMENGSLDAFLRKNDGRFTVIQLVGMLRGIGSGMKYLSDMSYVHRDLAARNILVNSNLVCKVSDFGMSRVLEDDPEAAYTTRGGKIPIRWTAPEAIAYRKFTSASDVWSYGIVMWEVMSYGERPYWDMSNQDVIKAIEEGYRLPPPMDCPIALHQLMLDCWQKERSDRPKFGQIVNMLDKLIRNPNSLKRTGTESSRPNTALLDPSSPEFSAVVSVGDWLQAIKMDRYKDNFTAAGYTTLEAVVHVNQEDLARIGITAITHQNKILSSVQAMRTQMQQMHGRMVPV
structure (smiles),measurement,setting,value
O=C1NC(=O)c2c1c1c3ccccc3[nH]c1n1cncc21,residual activity,[1],83%
same,residual activity,[2],98%
same,residual activity,[3],94%
same,residual activity,[4],105%
same,residual activity,[5],76%
same,residual activity,[6],88%
same,residual activity,[7],93%
same,residual activity,[8],90%
same,residual activity,[9],74%
same,residual activity,[10],121% (inactive)
same,residual activity,[11],97%
same,residual activity,[12],82%
same,residual activity,[13],73%
same,residual activity,[14],87%
same,residual activity,[15],73%
same,residual activity,[16],57%
